Test [1] in a line: inhibitors of TNFa-induced NFkB p65 translocation, primary screen, imaging, HUVEC, MLSMR starter and 10KST1 sets (AID 438).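 Further: compound added about 3h40 before a 20 min TNFalpha stimulation.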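 On inhibition: signal is the nuclear over cytoplasmic p65 intensity ratio per well.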 As to conditions: HUVEC TNFa-induced p65 nuclear translocation; cell count: measured here: nuclei count (cytotoxicity indicator), at 2.08 µM; inhibition: at 2 µM, stronger effect = higher value, 0% TNFa-plus-vehicle, 100% no-TNFa wells.
Test [2] can be described thus: reduction of polyQ htt aggregates in cells – imaging, exon1htt(103Q)mCFP cells, high-content imaging, primary screen (AID 483;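 active means visual image review flags a hit and inhibition of aggregation exceeds 20%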;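 further: compound exposure lasted 3 days before fixation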;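 on nuclei count: percent of the per-plate median nuclei count of sample wells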). The following applies: exon1htt(103Q)mCFP cell line, aggregate imaging, at 2 µM; inhibition of aggregation: stronger effect = higher value; nuclei count: measured here: cell count, toxicity.
A short description of test [3]: endothelial E-selectin expression blockers – imaging, HUVEC, immunofluorescence, MLSMR starter and 10KST1 sets, primary screen (AID 487;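 active means visually confirmed hit in the image check and inhibition above 20%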;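 on inhibition: signal is fraction of cell area covered by stained E-selectin grains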;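 on nuclei count: 100% = median nuclei count of all wells on the same plate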). As to conditions: HUVEC TNFalpha-induced E-selectin immunofluorescence imaging, at 2 µM; inhibition: stronger effect = higher value; nuclei count: measured here: cell number, toxicity.
Test [4] deals with Voltage-gated potassium channel subunit beta-2 (Rattus norvegicus) (UniProt P62483). As to the kind of experiment: inhibitors of rat Kvbeta2 reductase activity – biochemical, NADPH fluorescence, primary screen (AID 622;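 active means fluorescence slope higher than the sample average by over 3 SD, cut at about -0.22 in these data, passing the limit was not always enough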;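 further: slope of raw intensity against log time taken from 70 to 1610 s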). As to conditions: recombinant KvBeta, 4-cyanobenzaldehyde reduction, at 10 µM, stronger effect = higher value.
Test [5] shares this target. As to the kind of experiment: enhancers of rat Kvbeta2 NADPH turnover – biochemical, NADPH fluorescence, primary screen (AID 623;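 active means NADPH fluorescence slope more negative than the mean of all samples by about 3 SD, 99.7% confidence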;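 further: fluorescence intensity change per second fitted from 20 to 320 s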). As to conditions: Recombinant KvBeta, NADPH fluorescence decrease slope, 10 min; at 10 µM; stronger effect = lower value.
Test [6] deals with Alpha-2C adrenergic receptor (Homo sapiens) (UniProt P18825). Put plainly: compounds altering alpha2C-coupled GIRK flux – cell-based, HEK293 alpha2C/GIRK1/2, thallium flux, primary screen (AID 624;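 active means fluorescence slope after compound addition differing from the mean of all screened samples at 99.7% confidence, in either direction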;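 further: slope of fluorescence ratio to pre-addition baseline per second over 15 to 24 s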). The following applies: thallium flux BTC fluorescence, at 10 µM, actives lie on both sides.
A short description of test [7]: blockers of RIG-like receptor reporter activation – cell-based, Sendai virus stimulus, luciferase, 10K MLSCN set, TLR/RLR signaling modifier project, primary screen (AID 602276;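 active means inhibition at or above 50% at 10 µM; inactive means inhibition below 50%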;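 further: firefly luciferase from ISG56 promoter only with Renilla not read in this screen; 0% = Sendai virus plus DMSO and 100% = medium plus DMSO without virus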). As to conditions: HEK293 RL24 IRF3 luciferase reporter, at 10 µM, stronger effect = higher value.
Test [8] is described as follows: TLR3 IRF3 reporter activation blockers – cell-based, poly I:C stimulus, luciferase, 10K MLSCN set, primary screen (AID 602277;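 active means inhibition of the reporter signal at or above 50%; inactive means inhibition below 50%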). The following applies: HEK293-TLR3 RL24 IRF3 luciferase reporter, at 10 µM, stronger effect = higher value.

Active and inactive are the calls of the source.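 How the source made its calls, unless noted: active means inhibition above 20% together with a positive visual image hit; inconclusive means visual image hit but inhibition not above 20%; inactive means no visual image hit.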

Sequence of Alpha-2C adrenergic receptor (Homo sapiens) (P18825 whole entry, looked up): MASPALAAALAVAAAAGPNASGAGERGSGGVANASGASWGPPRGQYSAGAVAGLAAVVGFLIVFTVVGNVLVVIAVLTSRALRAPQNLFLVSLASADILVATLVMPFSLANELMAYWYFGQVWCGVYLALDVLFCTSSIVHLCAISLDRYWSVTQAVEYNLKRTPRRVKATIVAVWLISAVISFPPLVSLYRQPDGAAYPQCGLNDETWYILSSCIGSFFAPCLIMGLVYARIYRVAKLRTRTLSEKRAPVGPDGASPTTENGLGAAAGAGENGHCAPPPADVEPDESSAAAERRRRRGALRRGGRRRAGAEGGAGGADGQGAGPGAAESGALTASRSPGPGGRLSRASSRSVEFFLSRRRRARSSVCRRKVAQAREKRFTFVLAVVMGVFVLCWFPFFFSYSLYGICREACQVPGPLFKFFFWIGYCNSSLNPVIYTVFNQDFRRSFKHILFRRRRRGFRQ
Sequence of Voltage-gated potassium channel subunit beta-2 (Rattus norvegicus) (P62483 whole entry, looked up): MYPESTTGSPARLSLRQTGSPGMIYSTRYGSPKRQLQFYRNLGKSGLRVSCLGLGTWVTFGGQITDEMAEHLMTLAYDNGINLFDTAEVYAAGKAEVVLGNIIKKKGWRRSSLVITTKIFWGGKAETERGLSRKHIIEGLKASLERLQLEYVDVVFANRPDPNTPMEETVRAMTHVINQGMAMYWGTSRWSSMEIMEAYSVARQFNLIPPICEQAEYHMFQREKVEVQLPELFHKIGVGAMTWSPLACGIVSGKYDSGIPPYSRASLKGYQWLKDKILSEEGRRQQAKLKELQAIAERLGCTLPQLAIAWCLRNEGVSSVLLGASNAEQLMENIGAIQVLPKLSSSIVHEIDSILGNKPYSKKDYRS

What is called inhibition is the drop in the measured response relative to a control, in per cent. As to `COc1ccc(OC)c(-n2nnnc2SCC(=O)NCc2ccc3c(c2)OCO3)c1`, in test [1], the cell count is 324. For the same molecule, the inhibition in test [1] is -12.5% (inactive); in test [3], -26.8% (inactive); in test [7], 18% (inactive); in test [8] it was -14.2% (inactive). Further, the inhibition of aggregation in test [2] was -18.9% (inactive). Also, the nuclei count in test [2] worked out at 101%; in test [3], 109%. Besides, the fluorescence slope in test [4] was -0.604 (inactive). For the same molecule, in test [5], the NADPH fluorescence slope is -1.7e-05 (inactive). Moreover, the slope in test [6] was 0.00401 (inactive).

On to `Nc1nnc(-c2cn(-c3ccccc3)nc2-c2ccccc2)o1`, for which the cell count in test [1] stood at 523. For the same molecule, the inhibition in test [1] is -12.5% (inactive); in test [3] it was -16.3% (inactive); in test [7], -22.2% (inactive); in test [8], -23.6% (inactive). In test [2], the inhibition of aggregation was -7.1% (inactive). The results for the nuclei count in test [2] and in test [3] were 90.3% and 113%, respectively. Also, in test [4], the fluorescence slope is -0.481 (inactive). Also, in test [5], the NADPH fluorescence slope was 1.3e-05 (inactive). Besides, the slope in test [6] was 0.00498 (inactive).

For `Cc1c(NS(=O)(=O)c2ccc3c(c2)n(C)c(=O)n3C)c(=O)n(-c2ccccc2)n1C`, the cell count in test [1] was found to be 582. Further, the inhibition in test [1] is 2.7% (inactive); in test [3] it was 28% (inactive); in test [7], 15.8% (inactive); in test [8], 13.4% (inactive). The inhibition of aggregation in test [2] is -2% (inactive). Also, the nuclei count in test [2] was 99.2%; in test [3] it was 93%. Also, the fluorescence slope in test [4] is -0.616 (inactive). Also, in test [5], the NADPH fluorescence slope was 1.5e-05 (inactive). Besides, the slope in test [6] is 0.00372 (inactive).

As to `Cc1ccc(S(=O)(=O)N2CCN(C(=O)c3cc(=O)[nH]c4ccccc34)CC2)c(C)c1`, the cell count in test [1] amounted to 539. Besides, the inhibition in test [1] was -11.9% (inactive); in test [3], 5.3% (inactive); in test [7] it was 17.3% (inactive); in test [8], 31% (inactive). In addition, the inhibition of aggregation in test [2] is -23.6% (inactive). In addition, the nuclei count in test [2] is 100%; in test [3] it was 162%. In test [4], the fluorescence slope is -0.5 (inactive). Moreover, the NADPH fluorescence slope in test [5] is -2.6e-05 (inactive). Moreover, the slope in test [6] is 0.00525 (inactive).

With `CSc1nc(N2CCOCC2)c2ccccc2n1`, the cell count in test [1] worked out at 730. Also, the inhibition in test [1] was -29.3% (inactive); in test [3], -56.6% (inactive); in test [7] it was 6.41% (inactive); in test [8], -10.5% (inactive). Further, the inhibition of aggregation in test [2] is 13.4% (inactive). Besides, the nuclei count worked out at 80.7% in test [2] and 114% in test [3]. Besides, in test [4], the fluorescence slope was -0.601 (inactive). In test [5], the NADPH fluorescence slope is -3.9e-05 (inactive). In addition, the slope in test [6] is 0.00469 (inactive).

Turning to `O=C(c1ccc(CNc2c(N3CCCC3)c(=O)c2=O)cc1)N1CCc2ccccc2C1`, the cell count in test [1] is 535. Also, the inhibition in test [1] was 2.3% (inactive); in test [3], -18.6% (inactive); in test [7] it was -7.92% (inactive); in test [8] it was 4.25% (inactive). In addition, in test [2], the inhibition of aggregation is -13.5% (inactive). Also, the nuclei count in test [2] was determined as 100%; in test [3], 108%. Further, the fluorescence slope in test [4] is -0.614 (inactive). For the same molecule, the NADPH fluorescence slope in test [5] is 2.4e-05 (inactive). Besides, the slope in test [6] was 0.00541 (inactive).

On to `O=C1CC(c2ccsc2)c2cc3c(cc2N1)OCCO3` (centres undefined), for which the cell count in test [1] came out at 623. For the same molecule, the inhibition was 0% (inactive) in test [1], -78.5% (inactive) in test [3], 1.12% (inactive) in test [7] and 21.1% (inactive) in test [8]. In test [2], the inhibition of aggregation was -4.2% (inactive). For the same molecule, the nuclei count was 87.6% in test [2] and 129% in test [3]. The fluorescence slope in test [4] was -0.556 (inactive). Also, the NADPH fluorescence slope in test [5] was -2.5e-05 (inactive). In test [6], the slope is 0.0063 (inactive).

In the case of `Nc1c(C(=O)NCc2ccco2)nnn1Cc1ccccc1`, the cell count in test [1] amounted to 277. In addition, the inhibition in test [1] was -13.1% (inactive); in test [3] it was -65.2% (inactive); in test [7], 8.14% (inactive); in test [8], 3.26% (inactive). Also, the inhibition of aggregation in test [2] is 5.9% (inactive). Besides, the nuclei count in test [2] was 94.8%; in test [3], 115%. The fluorescence slope in test [4] was -0.399 (inactive). For the same molecule, in test [5], the NADPH fluorescence slope was -4.5e-05 (inactive). Besides, the slope in test [6] was 0.00354 (inactive).

Take `CCOCCn1c(CN2CCC(Cc3ccccc3)CC2)nc2c1c(=O)n(C)c(=O)n2C`: the cell count in test [1] worked out at 598. Also, the inhibition was 10.6% (inactive) in test [1], 7.1% (inactive) in test [3], 19.8% (inactive) in test [7] and 22.9% (inactive) in test [8]. The inhibition of aggregation in test [2] was 25.3% (inactive). The nuclei count in test [2] was 84.1%; in test [3] it was 108%. In addition, the fluorescence slope in test [4] is -0.473 (inactive). The NADPH fluorescence slope in test [5] was -2.3e-05 (inactive). Moreover, in test [6], the slope was 0.00435 (inactive).

Values taken from PubChem BioAssay.
